Records with an inconclusive call do not appear. Entries that show only a call come without a potency. Active and inactive are the calls of the source. The call rests on the fitted dose curve.
The molecules below were run against Progesterone receptor (Homo sapiens) (UniProt P06401) (assay: qHTS assay to identify small molecule agonists of the progesterone receptor (PR) signaling pathway (AID 1346784; further: nearly all actives have a fitted effect of over 30% in size)). Settings: PR-UAS-bla HEK293T, beta-lactamase FRET ratio, 16 h; series mostly up to 92.4 µM.
Progesterone receptor (Homo sapiens), sequence (P06401 whole entry, looked up): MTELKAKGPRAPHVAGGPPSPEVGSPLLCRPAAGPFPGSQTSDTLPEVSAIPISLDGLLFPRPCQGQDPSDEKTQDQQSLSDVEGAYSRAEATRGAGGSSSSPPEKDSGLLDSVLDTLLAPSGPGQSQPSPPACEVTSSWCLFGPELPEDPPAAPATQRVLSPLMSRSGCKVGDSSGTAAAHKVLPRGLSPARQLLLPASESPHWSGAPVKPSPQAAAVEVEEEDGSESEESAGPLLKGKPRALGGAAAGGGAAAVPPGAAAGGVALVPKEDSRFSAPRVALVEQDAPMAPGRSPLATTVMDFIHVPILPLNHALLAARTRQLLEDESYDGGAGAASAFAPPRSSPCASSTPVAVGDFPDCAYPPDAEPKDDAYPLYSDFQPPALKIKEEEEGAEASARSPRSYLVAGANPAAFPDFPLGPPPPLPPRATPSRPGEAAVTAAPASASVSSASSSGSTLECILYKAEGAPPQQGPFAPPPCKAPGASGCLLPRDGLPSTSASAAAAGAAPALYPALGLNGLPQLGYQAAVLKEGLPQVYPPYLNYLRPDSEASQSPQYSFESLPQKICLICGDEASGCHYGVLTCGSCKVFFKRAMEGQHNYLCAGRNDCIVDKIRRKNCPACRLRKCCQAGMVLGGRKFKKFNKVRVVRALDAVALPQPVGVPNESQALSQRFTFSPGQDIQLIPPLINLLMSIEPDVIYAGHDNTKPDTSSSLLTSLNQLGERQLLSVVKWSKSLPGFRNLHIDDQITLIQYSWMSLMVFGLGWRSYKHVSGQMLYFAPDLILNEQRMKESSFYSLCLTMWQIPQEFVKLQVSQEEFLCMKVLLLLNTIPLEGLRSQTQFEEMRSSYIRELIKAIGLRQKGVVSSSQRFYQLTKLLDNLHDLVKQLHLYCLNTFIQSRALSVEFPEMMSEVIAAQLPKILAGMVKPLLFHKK
Description: U.S. Tox21 Program National Center for Advancing Translational Sciences [NCATS] NIH Chemical Genomics Center [NCGC] U.S. Environmental Protection Agency [EPA] National Institutes of Environmental Health Sciences [NIEHS] National Toxicology Program [NTP] U.S. Food and Drug Administration [FDA] […] Endocrine disrupting chemicals (EDCs) and their interactions with steroid hormone receptors like PR causes disruption of normal endocrine function. To identify the compounds that activate PR signaling, a PR-UAS-bla GripTite cell line i.e. PR-UAS-bla HEK 293T (Invitrogen, Carlsbad, CA, USA) containing a beta-lactamase reporter gene under the control of an Upstream Activator Sequence (UAS) was used to screen Tox21 10K compound library.
Tox21 Assay Protocol Summary: PR-UAS-bla HEK 293T cells were dispensed at 3,000 cells/5 uL of assay medium containing 2% charcoal stripped FBS per well into black wall/clear-bottom 1536-well plates using a Multidrop Combi (ThermoFisher Scientific, Waltham, MA) dispenser. After the assay plates were incubated at a 37C and 5% CO2 for 6hr, 23 nL of compounds dissolved in DMSO, positive controls or DMSO only was transferred to the assay plate by a Pintool station (Kalypsys, San Diego, CA). The plates were incubated at 37C and 5% CO2 for 16hr. Then 1 uL of LiveBLAzer B/G FRET substrate was added using a BioRAPTR FRD (Flying Reagent Dispenser, Aurora Discovery, San Diego, CA). After the plates were incubated at room temperature for 2 hours, fluorescence intensity was measured by an Envision plate reader (PerkinElmer, Shelton, CT).
Potency means the concentration at half of the fitted maximal effect.

| Compound | Potency |
| --- | --- |
| Cc1ccc(OP(=O)(Oc2ccccc2)Oc2ccccc2)cc1 | inactive |
| O=CC(Br)(Br)Br | inactive |
| CCOC(=O)C1(c2ccccc2)CCN(CCC(C#N)(c2ccccc2)c2ccccc2)CC1 | inactive |
| CCCN(CCC)CCc1c[nH]c2ccccc12 | inactive |
| COP(N)(=S)OC | inactive |
| C[C@@H]1O[C@@H](O[C@H]2C[C@@H](O)[C@]3(CO)[C@H]4[C@H](O)C[C@]5(C)[C@@H](C6=CC(=O)OC6)CC[C@]5(O)[C@@H]4CC[C@]3(O)C2)[C@H](O)[C@H](O)[C@H]1O | inactive |
| CCC(C)(C)C(=O)OC1=C(c2ccc(Cl)cc2Cl)C(=O)OC12CCCCC2 | inactive |
| ClCCN1CCOCC1 | inactive |
| CCOC(=O)CC(=O)CCl | inactive |
| CC(C)Oc1cccc(NC(=O)c2ccccc2C(F)(F)F)c1 | 1.22 µM (active) |
| Nc1c(Oc2ccccc2)cc(O)c2c1C(=O)c1ccccc1C2=O | inactive |
| Nc1ccc(Cl)cc1C(=O)c1ccccc1 | inactive |
| Cc1ccc(C(=O)Cl)cc1 | inactive |
| c1ccc2c(c1)[nH]c1cnccc12 | inactive |
| CC(C)(COCC1CO1)COCC1CO1 (stereo not given) | inactive |
| O=C(NC(=O)c1c(F)cccc1F)Nc1cc(Cl)c(OC(F)(F)C(F)F)c(Cl)c1 | inactive |
| CCCCCCCCCCCCCCCC[n+]1ccccc1 | inactive |
| CCCCOP(=O)(CCCC)OCCCC | inactive |
| ClC1=C(Cl)[C@]2(Cl)[C@@H]3[C@@H](Cl)[C@H](Cl)C[C@@H]3[C@@]1(Cl)C2(Cl)Cl | inactive |
| CN(CCCC(=O)c1cccnc1)N=O | inactive |

| Compound | Potency |
| --- | --- |
| ClC(Cl)=C(c1ccc(Cl)cc1)c1ccc(Cl)cc1 | inactive |
| CC(C)(C)c1cc([N+](=O)[O-])cc(C(C)(C)C)c1O | inactive |
| ClC1=C(Cl)C2(Cl)C3C(Cl)C(Cl)CC3C1(Cl)C2(Cl)Cl (stereo not given) | inactive |
| C[C@H]1O[C@@H](O[C@H]2[C@@H](O)C[C@H](O[C@H]3[C@@H](O)C[C@H](O[C@H]4CC[C@@]5(C)[C@H](CC[C@@H]6[C@@H]5CC[C@]5(C)[C@@H](C7=CC(=O)OC7)CC[C@]65O)C4)O[C@@H]3C)O[C@@H]2C)C[C@H](O)[C@@H]1O | inactive |
| BrC(Br)C(Br)(Br)Br | inactive |
| FC(Cl)(Cl)Cl | inactive |
| CC(C)OS(C)(=O)=O | inactive |
| CNC(C)Cc1ccc2c(c1)OCO2 (stereo not given) | inactive |
| BrCC(Br)c1ccccc1 (stereo not given) | inactive |
| ClCc1ccccc1CCl | inactive |
| N#CCCSCCC#N | inactive |
| O=c1oc2ccccc2c(O)c1Cc1c(O)c2ccccc2oc1=O | inactive |
| c1ccc(OCC2CO2)cc1 (stereo not given) | inactive |
| CC(C)CBr | inactive |
| CCc1ccccc1C | inactive |
| Oc1ccccc1Br | inactive |
| CCCCCCCCCCCCCCC(Br)C(=O)O (stereo not given) | inactive |
| O=C(CCCN1CCC2(CC1)C(=O)NCN2c1ccccc1)c1ccc(F)cc1 | inactive |
| CC(=[OH+])/C=C(/C)[O-].CC(=[OH+])/C=C(\C)[O-].CC(=[OH+])/C=C(\C)[O-].[Al] | inactive |
| CC1(c2ccc(Oc3ccccc3)cc2)OC(=O)N(Nc2ccccc2)C1=O (stereo not given) | inactive |
